Results on 14 compounds are retold here after PubChem BioAssay (Tox21).

The nature of experiment [1]: qHTS assay to identify small molecule antagonists of the thyroid receptor (TR) signaling pathway - cell viability counter screen (AID 743064). Further: nearly all actives have a fitted effect of over 50% in size. The essentials:
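Same-well viability check: GH3.TRE-Luc cells stimulated with 1 nM T3 alongside test compound for 23.5 h, followed by CellTiter-Fluor fluorescence.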

Experiment [2] can be described thus: qHTS assay to identify small molecule antagonists of the thyroid receptor (TR) signaling pathway (AID 743065). Further: nearly all actives have a fitted effect of over 55% in size. Further: potency means the concentration at half of the fitted maximal effect. The essentials: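 GH3.TRE-Luc rat pituitary cells carrying two TR response elements driving luciferase were plated for 4 h, given compound plus 1 nM T3 (final), and incubated 23.5 h at 37 C. ONE-Glo luminescence measured reporter inhibition; CellTiter-Fluor fluorescence tracked cytotoxicity.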
A general note: Quantitative high-throughput screening tests each substance at several concentrations.

Experiment [3] concerns thyroid hormone receptor (rat, GH3 cells). The experiment is described as follows: qHTS assay to identify small molecule agonists of the thyroid receptor (TR) signaling pathway (AID 743066; calls by dose curve).
The nature of experiment [4]: qHTS assay to identify small molecule antagonists of the estrogen receptor alpha (ER-alpha) signaling pathway - cell viability counter screen (AID 743074; calls by dose curve;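 further: HEK293 cells carrying ER-alpha-UAS-bla reporter stimulated with 17beta-estradiol; nearly all actives have a fitted effect of over 45% in size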).
Experiment [5] addresses Estrogen receptor (Homo sapiens) (UniProt P03372). Nature of the experiment: qHTS assay to identify small molecule agonists of the estrogen receptor alpha (ER-alpha) signaling pathway (AID 743075; calls by dose curve;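 further: HEK293 GripTite cells with ER-alpha and UAS-driven beta-lactamase reporter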; further: potency means the concentration at half of the fitted maximal effect).
For experiment [6] the target is unchanged. Nature of the experiment: qHTS assay to identify small molecule agonists of the estrogen receptor alpha (ER-alpha) signaling pathway using the BG1 cell line (AID 743079). Further: nearly all actives have a fitted effect of over 20% in size. Further: potency means the concentration at half of the fitted maximal effect.
A short description of experiment [7]: qHTS assay to identify small molecule antagonists of the estrogen receptor alpha (ER-alpha) signaling pathway using the BG1 cell line (AID 743080; calls by dose curve;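 further: BG1 cells stimulated with 17beta-estradiol alongside compound; series mostly up to about 70 µM; nearly all actives have a fitted effect of over 25% in size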). In a few lines: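 Luciferase inhibition measured with ONE-Glo after 30 min at RT in BG1Luc4E2 cells given test compounds and 17beta-estradiol for 21.5 h at 37 C; CellTiter-Fluor viability read in the same wells beforehand.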

A short description of experiment [8]: qHTS assay to identify small molecule antagonists of the estrogen receptor alpha (ER-alpha) signaling pathway using the BG1 cell line - cell viability counter screen (AID 743081).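 Further: compound given together with 17beta-estradiol as the ER stimulus; series mostly up to about 70 µM; nearly all actives have a fitted effect of over 45% in size.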
In the next experiment the target is Aromatase (Homo sapiens) (UniProt P11511). Nature of the experiment: qHTS assay to identify aromatase inhibitors (AID 743083). Further: series mostly up to about 70 µM; nearly all actives have a fitted effect of over 55% in size.
The nature of experiment [9]: qHTS assay to identify aromatase inhibitors - cell viability counter screen (AID 743084).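 Further: cells stimulated with testosterone during compound exposure; nearly all actives have a fitted effect of over 55% in size.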
The target of experiment [10] is Aryl hydrocarbon receptor (Homo sapiens) (UniProt P35869). Nature of the experiment: qHTS assay to identify small molecule that activate the aryl hydrocarbon receptor (AhR) signaling pathway (AID 743085). Further: nearly all actives have a fitted effect of over 15% in size. Further: potency means the concentration at half of the fitted maximal effect.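 On activation: HG2L7.5c1 human HepG2 liver cells with stably integrated DRE-driven firefly reporter; series mostly up to about 70 µM.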 In a few lines:
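Reporter assay in engineered HepG2 line HG2L7.5c1, whose plasmid carries twenty dioxin responsive elements upstream of firefly luciferase. Treatment lasted 24 h at 37C; ONE-Glo luminescence gauged induction.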

Experiment [11] in a line: qHTS assay to identify small molecule that activate the aryl hydrocarbon receptor (AhR) signaling pathway - cell viability counter screen (AID 743086).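 Further: HepG2 liver cells carrying the AhR DRE luciferase reporter; series mostly up to about 70 µM; nearly all actives have a fitted effect of over 45% in size.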 In a few lines:
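HepG2-AhR-luc (HG2L7.5c1) cells, 4000/well, were preincubated 5 h at 37C, exposed to compound in qHTS format for 24 hr at 37C, then given CellTiter-Fluor for 30 min; viability was read as fluorescence in the reporter wells.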

For experiment [12], the target named is Peroxisome proliferator-activated receptor gamma (Homo sapiens) (UniProt P37231). The experiment is described as follows: qHTS assay to identify small molecule antagonists of the peroxisome proliferator-activated receptor gamma (PPARg) signaling pathway (AID 743191; calls by dose curve; further: series mostly up to about 63 µM; nearly all actives have a fitted effect of over 30% in size). The essentials: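 GeneBLAzer PPARg UAS-bla HEK293H cells carrying a UAS-driven beta-lactamase reporter were plated at 3000 cells/well, preincubated 5 h at 37C, then given compound for 17 h at 37C; LiveBLAzer B/G FRET substrate was read after 1 h at room temperature.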

A short description of experiment [13]: qHTS assay to identify small molecule antagonists of the peroxisome proliferator-activated receptor gamma (PPARg) signaling pathway - cell viability counter screen (AID 743194). Further: nearly all actives have a fitted effect of over 55% in size. The essentials: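 PPARg-UAS-bla HEK293H cells were plated, rested 5 h at 37 C, then treated with compounds plus rosiglitazone (50 nM final) for 17 h at 37 C; viability was then read by CellTiter-Glo luminescence after 30 min at room temperature.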

A short description of experiment [14]: qHTS assay for small molecule agonists of the antioxidant response element (ARE) signaling pathway (AID 743202; active means well fitted activation curve with a large enough effect in the signal ratio in the repeat runs, not every such curve was filed as active; inconclusive means weak or mixed curves, or effect the other way; inactive means no such curve, though single readings can be large or run the other way; the % refers to the signal ratio). In a few lines: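 Read-out: LiveBLAzer B/G FRET substrate fluorescence after 2 h at room temperature, following 16 h compound treatment at 37 C of HepG2 cells carrying an ARE-driven beta-lactamase reporter.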
Experiment [15] is described as follows: qHTS assay for small molecule agonists of the antioxidant response element (ARE) signaling pathway - cell viability counter screen (AID 743203; calls by dose curve; further: nearly all actives have a fitted effect of over 55% in size). The essentials:
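Cells (ARE-bla HepG2, 2,000/well) receive DMSO-dissolved compounds after a 5 hrs rest. Plates incubate 16 hrs at 37C/5% CO2. CellTiter-Glo luminescence is then recorded after 30 min at room temperature.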

Experiment [16] is described as follows: qHTS assay for small molecule activators of the heat shock response signaling pathway - cell viability counter screen (AID 743209). Further: nearly all actives have a fitted effect of over 50% in size. In a few lines: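 Quantitative HTS format, Tox21 10K library. HeLa cells carrying an HSE-driven beta-lactamase reporter were treated 5 h at 37 C, then assessed for viability by CellTiter-Glo luminescence.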
A short description of experiment [17]: qHTS assay for small molecule activators of the heat shock response signaling pathway (AID 743210; active means well fitted activation curve with a large enough effect in the signal ratio in the repeat runs, with a control signal flat, not every such curve was filed as active; inconclusive means weak or mixed curves; the % refers to the signal ratio; further: series mostly up to about 63 µM). The essentials: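 HSE-bla HeLa cells (beta-lactamase reporter under heat shock response elements) were exposed to compounds for 5 h at 37 C, then loaded with LiveBLAzer B/G FRET substrate for 2.5 h at room temperature before fluorescence reading.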
Experiment [18] deals with Peroxisome proliferator-activated receptor gamma (Homo sapiens) (UniProt P37231). The experiment is described as follows: qHTS assay to identify small molecule agonists of the peroxisome proliferator-activated receptor gamma (PPARg) signaling pathway (AID 743094; active means well fitted activation curve with a large enough effect in the signal ratio in the repeat runs, not every such curve was filed as active; inconclusive means weak or mixed curves, or effect the other way; inactive means no such curve, though single readings can be large or run the other way; the % refers to the signal ratio). In a few lines:
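Stably transfected HEK293H cells (GeneBLAzer PPARg UAS-bla) were incubated with test substances for 17 h at 37C after a 5 h pre-incubation; beta-lactamase activity was then detected by FRET substrate fluorescence.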

Each structure is given as a SMILES string. The source made the active and inactive calls. Unless noted, the call rests on the fitted dose curve; in most records, active means well fitted curve in the direction sought with a large enough effect in the repeat runs; inconclusive means weak or mixed curves; inactive means no such curve, though single readings can be large; an effect the other way counts as inactive or inconclusive.

Sequence of Estrogen receptor (Homo sapiens) (P03372 whole entry, looked up): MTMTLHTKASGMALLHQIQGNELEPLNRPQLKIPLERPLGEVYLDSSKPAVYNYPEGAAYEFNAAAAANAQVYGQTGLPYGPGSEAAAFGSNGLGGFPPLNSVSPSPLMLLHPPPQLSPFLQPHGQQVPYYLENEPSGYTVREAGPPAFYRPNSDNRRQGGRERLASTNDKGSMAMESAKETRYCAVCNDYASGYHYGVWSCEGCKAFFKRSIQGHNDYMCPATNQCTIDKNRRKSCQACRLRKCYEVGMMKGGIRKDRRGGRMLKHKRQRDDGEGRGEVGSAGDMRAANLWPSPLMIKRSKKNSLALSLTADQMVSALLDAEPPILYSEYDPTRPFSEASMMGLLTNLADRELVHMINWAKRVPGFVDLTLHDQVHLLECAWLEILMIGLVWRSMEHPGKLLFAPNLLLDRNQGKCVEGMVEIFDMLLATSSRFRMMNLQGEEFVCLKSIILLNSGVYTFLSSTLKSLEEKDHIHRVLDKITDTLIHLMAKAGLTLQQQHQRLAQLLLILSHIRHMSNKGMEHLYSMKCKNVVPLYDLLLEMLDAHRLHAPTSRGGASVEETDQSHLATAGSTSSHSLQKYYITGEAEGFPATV
Sequence of Peroxisome proliferator-activated receptor gamma (Homo sapiens) (P37231 whole entry, looked up): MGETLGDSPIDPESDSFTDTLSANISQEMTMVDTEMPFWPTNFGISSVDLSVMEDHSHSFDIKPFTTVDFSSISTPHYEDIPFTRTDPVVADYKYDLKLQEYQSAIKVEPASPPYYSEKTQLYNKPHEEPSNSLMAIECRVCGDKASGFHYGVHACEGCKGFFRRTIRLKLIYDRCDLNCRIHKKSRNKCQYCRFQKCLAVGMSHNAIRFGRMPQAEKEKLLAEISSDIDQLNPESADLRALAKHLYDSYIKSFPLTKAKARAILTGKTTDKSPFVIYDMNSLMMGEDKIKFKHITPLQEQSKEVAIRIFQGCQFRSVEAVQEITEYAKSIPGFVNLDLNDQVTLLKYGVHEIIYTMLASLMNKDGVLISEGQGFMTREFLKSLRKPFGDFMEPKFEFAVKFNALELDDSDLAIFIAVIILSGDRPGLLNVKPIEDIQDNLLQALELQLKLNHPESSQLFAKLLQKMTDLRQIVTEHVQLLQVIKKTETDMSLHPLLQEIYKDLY
Sequence of Aryl hydrocarbon receptor (Homo sapiens) (P35869 whole entry, looked up): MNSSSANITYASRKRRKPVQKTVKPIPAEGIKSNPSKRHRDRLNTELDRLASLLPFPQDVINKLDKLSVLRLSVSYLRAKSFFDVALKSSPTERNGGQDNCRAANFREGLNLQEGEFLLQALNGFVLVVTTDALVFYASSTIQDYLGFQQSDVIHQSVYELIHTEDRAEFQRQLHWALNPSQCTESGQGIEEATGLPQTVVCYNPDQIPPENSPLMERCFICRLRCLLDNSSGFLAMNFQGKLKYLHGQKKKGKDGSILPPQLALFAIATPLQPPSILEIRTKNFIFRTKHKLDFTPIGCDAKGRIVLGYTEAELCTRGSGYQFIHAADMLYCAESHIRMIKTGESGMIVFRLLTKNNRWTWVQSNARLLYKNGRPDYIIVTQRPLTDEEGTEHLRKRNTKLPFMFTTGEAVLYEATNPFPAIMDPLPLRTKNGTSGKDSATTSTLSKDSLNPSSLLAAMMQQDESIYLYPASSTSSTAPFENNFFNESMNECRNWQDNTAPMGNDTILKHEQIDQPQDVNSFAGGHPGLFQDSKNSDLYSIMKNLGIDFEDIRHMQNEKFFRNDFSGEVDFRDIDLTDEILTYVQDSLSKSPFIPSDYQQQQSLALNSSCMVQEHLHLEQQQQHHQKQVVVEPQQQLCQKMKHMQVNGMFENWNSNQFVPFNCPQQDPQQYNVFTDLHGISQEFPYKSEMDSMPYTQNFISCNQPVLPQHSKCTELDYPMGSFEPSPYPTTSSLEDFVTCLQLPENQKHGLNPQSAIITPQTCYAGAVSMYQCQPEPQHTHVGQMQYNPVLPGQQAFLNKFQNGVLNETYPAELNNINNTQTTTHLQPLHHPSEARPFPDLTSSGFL
Sequence of Aromatase (Homo sapiens) (P11511 whole entry, looked up): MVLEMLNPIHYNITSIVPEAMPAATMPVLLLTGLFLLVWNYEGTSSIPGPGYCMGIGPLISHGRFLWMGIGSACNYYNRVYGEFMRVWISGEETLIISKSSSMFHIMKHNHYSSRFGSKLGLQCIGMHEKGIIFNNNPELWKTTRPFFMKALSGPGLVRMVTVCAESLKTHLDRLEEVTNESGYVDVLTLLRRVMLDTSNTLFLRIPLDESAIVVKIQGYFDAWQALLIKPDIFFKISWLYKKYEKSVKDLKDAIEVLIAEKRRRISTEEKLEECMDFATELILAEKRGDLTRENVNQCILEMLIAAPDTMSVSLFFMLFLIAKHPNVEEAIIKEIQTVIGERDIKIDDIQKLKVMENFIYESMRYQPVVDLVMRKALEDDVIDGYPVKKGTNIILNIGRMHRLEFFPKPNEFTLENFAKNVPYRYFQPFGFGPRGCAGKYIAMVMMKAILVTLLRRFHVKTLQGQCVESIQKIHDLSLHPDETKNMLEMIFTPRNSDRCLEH

Take `CC(C)(C)OC(=O)N1C[C@@H](F)C[C@H]1C(=O)O`: the Potency result in experiment [1], in experiment [2], in experiment [3], in experiment [5], in experiment [6] and in [7] was “inactive” throughout. Besides, the Potency entry (in the experiment with Aromatase (Homo sapiens); in [9]; in experiment [10]; in [11]; in experiment [13]; in experiment [14]) was “inactive” each time. For the same compound, the compound was classed as inactive in experiment [4], in experiment [8], in [12], in [15], in experiment [16] and in [17].
Turning to `C(=C(c1ccccc1)c1ccccc1)c1ccccc1`, the Potency entry (in experiment [1]; in experiment [2]; in experiment [3]; in experiment [7]; with Aromatase (Homo sapiens); in experiment [9]) was “inactive” throughout. The Potency entry in experiment [10], in experiment [11] and in [13] was “inactive” in each case. Besides, the compound was classed as inactive in experiment [4], in [8], in experiment [18], in [15], in experiment [16] and in experiment [17]. Also, the Potency in experiment [5] was 7.76 µM [inconclusive] (active); in experiment [6] it was 2.43 µM (active).
Regarding `CCCCCCCCCCCl`, the Potency result in [1], in experiment [2], in experiment [3], in experiment [5], in [6] and in experiment [7] was “inactive” in each case. The Potency result (with Aromatase (Homo sapiens); in experiment [9]; in [10]; in [11]; in [13]) was “inactive” throughout. Besides, the outcome in experiment [4], in experiment [8], in experiment [18], in experiment [12], in experiment [15] and in experiment [16] was inactive.
Take `Nc1cc(C(Cl)=C(Cl)Cl)c(S(N)(=O)=O)cc1S(N)(=O)=O`: the Potency entry in [1], in [2], in [3], in [5], in experiment [6] and in [7] was “inactive” throughout. In addition, the Potency result (with Aromatase (Homo sapiens); in experiment [9]; in [10]; in [11]; in experiment [13]; in [14]) was “inactive” each time. The call in experiment [4], in [8], in [18], in [15], in [16] and in experiment [17] was inactive.
In the case of `CCOC(=O)Cn1c(=O)sc2cccc(Cl)c21`, the Potency entry in experiment [1], in [2], in experiment [3], in experiment [5], in experiment [6] and in experiment [7] was “inactive” throughout. Moreover, the Potency result (with Aromatase (Homo sapiens); in experiment [9]; in experiment [11]; in experiment [13]) was “inactive” each time. For the same compound, the compound was called inactive in experiment [4], in [8], in [18], in [12], in experiment [15] and in experiment [16]. Further, in experiment [17], the compound was classed as inactive. Besides, in experiment [10], the Potency is 30.6 µM (active).
On to `Nc1cc(N)cc(C(=O)O)c1`, for which the Potency entry in [1], in experiment [2], in experiment [3], in experiment [5], in [6] and in experiment [7] was “inactive” each time. The Potency result (with Aromatase (Homo sapiens); in experiment [9]; in experiment [10]; in experiment [11]; in [13]) was “inactive” throughout. For the same compound, the compound was classed as inactive in experiment [4], in [8], in experiment [18], in experiment [12], in experiment [15] and in [17].
Take `NC(=O)Nc1nc2ccccc2[nH]1`: the Potency entry in experiment [1], in [2], in experiment [3], in experiment [5], in experiment [6] and in experiment [7] was “inactive” throughout. For the same compound, the Potency entry (with Aromatase (Homo sapiens); in [9]; in experiment [11]) was “inactive” in each case. Besides, the compound was called inactive in [4], in [8], in experiment [18], in experiment [12], in experiment [15] and in experiment [16].
For `CC1(C)SC(C)(C)SC(C)(C)S1`, the Potency result in experiment [1], in experiment [2], in [3], in experiment [5], in [6] and in experiment [7] was “inactive” throughout. Besides, the Potency entry (with Aromatase (Homo sapiens); in [9]; in experiment [10]; in [11]; in experiment [14]) was “inactive” throughout. The compound was classed as inactive in [4], in [8], in experiment [18], in [15] and in experiment [16].
For `CCCCCCCCC=O`, the Potency result in experiment [1], in experiment [2], in experiment [3] and in [6] was “inactive” in each case. In addition, the result in [4], in [8], in experiment [15], in experiment [16] and in experiment [17] was inactive.
As to `NC(=O)CCCCC1CCSS1` (stereo not given), the Potency entry (in experiment [1]; in experiment [2]; in experiment [3]; in experiment [7]; in the experiment with Aromatase (Homo sapiens); in experiment [10]) was “inactive” throughout. Moreover, in experiment [13], the Potency entry is “inactive”. Besides, the compound was classed as inactive in experiment [4], in experiment [8], in experiment [12], in experiment [15], in [16] and in experiment [17]. Further, the results for the Potency in [5] and in [6] were 0.239 µM [inconclusive] (active) and 0.0266 µM (active), respectively.
As to `CCCC(=O)O[C@]1(C(=O)CCl)[C@@H](C)C[C@H]2[C@@H]3CCC4=CC(=O)C=C[C@]4(C)[C@@]3(F)C(=O)C[C@@]21C`, the Potency entry (in [1]; in experiment [3]; in experiment [5]; in [6]; with Aromatase (Homo sapiens); in [9]) was “inactive” each time. Moreover, the Potency entry in experiment [11] and in experiment [13] was “inactive” in each case. In addition, in [2], the Potency was 11.9 µM (active). Besides, the compound was called inactive in experiment [4], in experiment [18], in [15] and in experiment [17].
In the case of `CO[Si](CCCNCCC[Si](OC)(OC)OC)(OC)OC`, the Potency entry in experiment [1], in experiment [2], in experiment [3], in [5], in experiment [6] and in [7] was “inactive” each time. Also, the Potency entry (with Aromatase (Homo sapiens); in experiment [9]; in experiment [10]; in experiment [13]; in experiment [14]) was “inactive” each time. Also, the compound was classed as inactive in [4], in experiment [8], in experiment [18], in [15] and in experiment [17].
Take `OC[C@H]1O[C@@H]2O[C@H]3[C@H](O)[C@@H](O)[C@@H](O[C@H]4[C@H](O)[C@@H](O)[C@@H](O[C@H]5[C@H](O)[C@@H](O)[C@@H](O[C@H]6[C@H](O)[C@@H](O)[C@@H](O[C@H]7[C@H](O)[C@@H](O)[C@@H](O[C@H]8[C@H](O)[C@@H](O)[C@@H](O[C@H]9[C@H](O)[C@@H](O)[C@@H](O[C@H]1[C@H](O)[C@H]2O)O[C@@H]9CO)O[C@@H]8CO)O[C@@H]7CO)O[C@@H]6CO)O[C@@H]5CO)O[C@@H]4CO)O[C@@H]3CO`: the Potency entry (in [1]; in experiment [2]; in experiment [3]; in the experiment with Aromatase (Homo sapiens); in experiment [9]; in experiment [10]) was “inactive” each time. In addition, the Potency result in [11], in [13] and in experiment [14] was “inactive” each time. In addition, the call in [4], in experiment [8], in experiment [18], in experiment [12], in experiment [15] and in [16] was inactive. The compound was classed as inactive in experiment [17].
As to `Fc1ccccc1-c1ccccc1`, the Potency entry in [1], in [2], in experiment [3], in experiment [5], in experiment [6] and in experiment [7] was “inactive” throughout. For the same compound, the Potency result (in the experiment with Aromatase (Homo sapiens); in [9]; in experiment [10]; in [13]) was “inactive” throughout. Further, the compound was classed as inactive in experiment [4], in experiment [8], in experiment [18], in [15] and in [17].
